Most compounds without a hit are left out; they make up all but 21% or so of the library.
Shiga toxin inh: blocks Shiga toxin action in Vero cells | Vero cells, Shiga toxin protein synthesis inhibition reporter | inhibition, % at 38.7 µM | hit rate 9.2% among 290,000; in the data active means inhibition mostly above about 28%, no sharp cut-off; inactive means mostly below about 43%; further: 0% is about no effect
CHX counter: counter-screen hit for Shiga toxin inhibitors, cycloheximide; cell reporter, cycloheximide protein synthesis inhibition counterscreen; max response, %; hit rate 12% among 300,000; AID 2314; in the data active means max response mostly above about 13%, no sharp cut-off; inactive means mostly below about 14%; further: read at 38.3 µM for the half of the compounds with a filed dose; 0% is about no effect
Pf growth 96h: inhibits malaria parasite growth, 96 h; Potency, µM (highest dose often 28.7 µM), without a hit: at the top dose activity change, negative = inhibition, usual class: inhibitors; hit rate 6.9% among 320,000; P. falciparum luciferase reporter growth, 96 h; AID 504834; further: potency means the concentration at half of the fitted maximal effect; on the % scale 0 is the no-effect control and ±100 the full control effect
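Plates of compound plus infected erythrocytes (2% hematocrit, 0.05% parasitemia final) incubate 96 hours, 37 C, 5% CO2. Detection reagent added; reduced luminescence from the parasites' luciferase reporter flags inhibition.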
Sm TGR block: inhibitors of Schistosoma mansoni thioredoxin glutathione reductase; Q962Y6; Potency, µM (top dose mostly 114 µM), inactives show top-dose activity change, negative = inhibition, most hits filed as inhibitors; purified TGR, DTNB reduction, TNB absorbance 405 nm; hit rate 3% among 360,000; further: potency means the concentration at half of the fitted maximal effect; on the % scale 0 is the no-effect control and ±100 the full control effect; nearly all actives have a fitted effect of over 60% in size
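TGR 20 nM + NADPH 100 uM (dispensed conc.), cpd preinc 15 min RT; start with NADPH (500 uM addition) then DTNB (15 mM addition). Kinetic TNB absorbance, 405 nm filter. Four-parameter Hill fit across titration.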
Pf growth 48h: inhibits P. falciparum growth in the first generation, 48 h; AID 504832; hit rate 5.9% among 310,000; P. falciparum luciferase growth in erythrocytes, 48 h; Potency, µM (top dose mostly 28.7 µM), without a hit: at the highest dose activity change, negative = inhibition, most hits filed as inhibitors; further: potency means the concentration at half of the fitted maximal effect; on the % scale 0 is the no-effect control and ±100 the full control effect
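Cell-based growth assay: transgenic P. falciparum expressing firefly luciferase, cultured in red cells within RPMI 1640 containing 0.5% w/v Albumax, 24 mM bicarbonate and gentamycin. A drop in luciferase activity indicates inhibition.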
NS1 inh: blocks influenza NS1 protein function | AID 2326 | Potency, µM (titrated, usually from 46.1 µM), inactives show at the top dose activity, positive = more growth | hit rate 0.4% among 270,000; calls by dose curve; further: potency means the concentration at half of the fitted maximal effect; actives are rising curves; nearly all actives have a fitted effect of over 50% in size
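Growth recovery, yeast-based: influenza A NS1 expressed in S. cerevisiae causes slow growth, and suppressors are detected by OD600. The parent strain without NS1 is used as positive control.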
* hit, by the source's call; u = inconclusive; x = not tested or not shown; [ ] = another dose, or the depositor's remark. Unless noted, the call rests on the fitted dose curve; in most records, active means well fitted curve in the direction sought with a large enough effect; inconclusive means small, poorly fitted or top-dose-only effect, or another doubt; inactive means no such curve, though single readings can be large; an effect the other way counts as inactive or inconclusive.

SMILES	Shiga toxin inh	CHX counter	Pf growth 96h	Sm TGR block	Pf growth 48h	NS1 inh
COc1ccc2cc(C(=O)C3CCCN(C4CCOCC4)C3)ccc2c1 (centres undefined)	-11.5	-3.3	u	-0.1%	32.2%	-2.3%
COc1ccc(NC(=O)c2cc(-c3cc(C)cc(C)c3O)n[nH]2)cc1Cl	6.2	-3.1	u	-3.5%	9.28µM*	-40.4%
COc1ccc(OC)c(NC(=O)CCN2CCN(C)CC2)c1	-17.9	0.7	191.5%	6.2%	27.3%	19.2%
Cn1ncc(Cl)c1C(=O)Nc1cccc(Cl)c1	7.3	9.7	49.8%	44.7µM*	32.6%	-6.2%
CCOc1ccc2c(c1)OC(c1ccccc1)(C(F)(F)F)NC2=O (centres undefined)	-4.3	-3.8	0.233µM*	-3.5%	1.65µM*	20.5%
CC1(C)NC(=O)N(CCOCCOc2ccc3ccccc3c2Br)C1=O	44.4	36.8*	3.7µM*	-20.3%	x	-5.5%
COC(=O)C1=C(c2ccccc2OCc2ccccc2)C[C@@H]2CC[C@H]1N2C(=O)NCCOc1ccc(OC)cc1	x	x	1.31µM*	-4.3%	9.28µM*	x
Fc1ccc(C2c3cccn3CCN2C(=S)Nc2cccc(F)c2)cc1 (centres undefined)	8.6	-5.6	u	-34.1%	u	x
O=C(c1ccc2nccnc2c1)N1CCCC(Nc2ccc(F)c(F)c2)C1 (centres undefined)	4.9	-0.9	1.3%	-33.0%	-11.3%	9.6%
CCc1n[nH]c(=S)n1/N=C/c1c(O)ccc2ccccc12	x	-0.7	u	-0.5%	13.9%	-4.5%
CCOC(=O)c1c(NC(=O)CC)sc(C(=O)N2CCCCC2)c1C	-9.8	-4.5	13.1µM*	-0.8%	x	4.4%
COc1ccc(C(=O)/C=C/c2ccc(OC)c(O)c2)c(F)c1	61.4*	67.8*	u	2.8%	u	-27.9%
CSCCC(NC(=O)COc1ccccc1)C(=O)N1CC(C)OC(C)C1 (centres undefined)	x	x	-3.0%	-2.6%	-7.1%	x
O=C(NCc1ccco1)c1cc(-c2ccco2)on1	74.1*	30.8*	16.7%	-19.1%	96.5%	-6.2%
Clc1ccc(C(c2nnnn2C2CCCCC2)N(Cc2cccnc2)Cc2ccco2)cc1 (centres undefined)	11.3	0.1	u	-13.9%	u	-51.7%
O=C(NC12CC3CC(CC(C3)C1)C2)c1ccccc1O	41.1	16.1	x	4.0%	7.38µM*	-58.7%
CN(CC(=O)Nc1ccc(F)c(F)c1F)C(=O)c1ccc2c(c1)S(=O)(=O)N=C1CCCCCN12	x	x	-20.7%	-0.6%	u	x
COc1ccc(-c2nn(CCC(=O)O)cc2/C=C/C(=O)O)cc1[N+](=O)[O-]	-9.0	-0.2	68.6%	-1.7%	4.5%	6.6%
NC[C@@H]1O[C@H](O[C@@H]2[C@H](O[C@@H]3O[C@H](CO)[C@@H](O)[C@@H]3O)[C@@H](O)[C@@H](N)C[C@H]2N)[C@@H](N)[C@H](O)[C@@H]1O	x	x	-26.3%[12.8 µM]	x	-11.0%[12.8 µM]	x
O=C(Nc1ccccc1C(=O)OCc1cc(=O)n2ccsc2n1)c1ccc(Cl)cc1	x	x	x	-0.2%	x	x
Cc1ccc(-c2nc3c(C)cccn3c2Nc2ccccc2C)s1	x	x	x	8.91µM*	x	x
CCN(CC)CCNC(=O)c1ccc2c(c1NCCO)C(=O)c1ccccc1C2=O	40.3*	16.9	4.65µM*	-34.1%	2.62µM*	6.9%
O=C(NC(=S)Nc1ccccc1Br)c1cccnc1	x	10.3	0.0%	17.8µM*	-3.1%	2.3%
CN(CCc1ccccc1)C1CCCN(S(=O)(=O)CC(F)(F)F)C1 (centres undefined)	-4.6	1.5	10.4µM*	u	-7.6%	2.9%
CC(C)=CCC/C(C)=C/COc1ccc2ccc(=O)oc2c1	9.1	8.5	33.3%	-19.5%	10.6%	-4.3%
SMILES	Shiga toxin inh	CHX counter	Pf growth 96h	Sm TGR block	Pf growth 48h	NS1 inh
O=C(COC(=O)c1cc(-c2ccc(Cl)s2)nc2ccccc12)NCc1ccco1	18.1	15.8*	x	7.94µM*	-2.3%	15.2%
CCOC(=O)c1cccc(NC(=O)NCCc2c(C)nn(C)c2C)c1	x	x	x	4.0%	x	x
Cc1ccc2onc(CC(=O)Nc3cc(F)ccc3F)c2c1	x	x	x	-1.3%	x	x
N#C/C(=C\C1=C(N2CCOCC2)C(=C\c2ccc(Cl)cc2)/CC1)C(=O)Nc1ccccc1F	-5.6	-2.9	u	-10.6%	-21.6%	6.9%
O=c1[nH]c(=O)n(-c2ccc(F)cc2)c2c1C(C(F)(F)F)(C(F)(F)F)N=C(c1ccc(F)cc1)N2	-8.4	4.6	11.7µM*	-8.9%	u	-11.4%
C[C@@]12C=CC(=O)C=C1CCC1C3CC(O)[C@@](O)(C(=O)CO)[C@]3(C)CC(O)[C@]12F (some centres undefined)	x	x	9.3%	x	-6.7%	x
COc1cccc(CN2CCNC(=O)C2CC(=O)N(C)C2CCCCC2)c1 (centres undefined)	-9.4	1.0	u	44.7µM*	-17.7%	-0.5%
Cn1c(SCC(=O)N2CCCc3ccccc32)nnc1-c1c[nH]c2ccccc12	-11.6	-2.1	-11.6%	-1.9%	13.1µM*	-37.1%

From PubChem
